{"source": "paper PMC4552634", "about": "“A New Set of Chemical Starting Points with Plasmodium falciparum Transmission-Blocking Potential for Antimalarial Drug Discovery” (PLoS ONE, 2015)", "note": "The whole screen tested about 13,000 compounds, of which about 3,200 (25%) showed an effect of 50% or more. The list shows a part of the results.", "data": [{"test_system": "P. falciparum stage V gametocytes", "design": "BacTiter-Glo ATP luminescence viability of purified stage V gametocytes in 384-well plates, per cent inhibition versus DMSO", "details": "48 h, 5 µM; inhibitor", "units": {"% Inhibition": "%"}, "values": [{"smiles": "Cc1cccc2[nH]c(-c3cccc(-c4ccc(NC(=O)Nc5ccc(Cl)c(Cl)c5)cc4)c3)nc12", "note": "[TCMDC-133275]", "% Inhibition": -0.4815}, {"smiles": "COc1ccc(NC(=O)Nc2cccc(-c3ccc(-c4nc5ccc(C(F)(F)F)cc5[nH]4)cc3)c2)cc1", "note": "[TCMDC-133244]", "% Inhibition": -27.48}, {"smiles": "CCCCOc1c(CNCCCCCCNCc2ccc3ccccc3c2OCCCC)ccc2ccccc12", "note": "[TCMDC-137975]", "% Inhibition": 107.4}, {"smiles": "Oc1cc(Nc2ccnc3cc(I)ccc23)ccc1F", "note": "[TCMDC-138379]", "% Inhibition": -46.78}, {"smiles": "COc1ccc2nccc([C@@H](O)CN3CCC(NCc4cc5ccccc5[nH]4)CC3)c2c1", "note": "[TCMDC-140520]", "% Inhibition": 22.46}, {"smiles": "CC(C)C[C@@H](/C=N/N1CCNC1=O)NC(=O)[C@H](CC(C)C)NC(=O)c1ccc(OCCN2CCOCC2)cc1", "note": "[TCMDC-136227]", "% Inhibition": 6.84}, {"smiles": "CN(C)CCCOc1ccccc1CN1CC[C@H](NC(=O)c2ccc(Cl)c(Cl)c2)C1", "note": "[TCMDC-140310]", "% Inhibition": -1.9}, {"smiles": "Cc1ccc(C)c2sc(N(CCCn3ccnc3)C(=O)c3ccco3)nc12", "note": "[TCMDC-124924]", "% Inhibition": 13.91}, {"smiles": "FC(F)(F)c1cccc(CCNc2nccc(NCc3ccc(Cl)cc3Cl)n2)c1", "note": "[TCMDC-135111]", "% Inhibition": 42.21}, {"smiles": "O=C(/C=C/c1ccc(Cl)c(Cl)c1)NCCCCCCN1CCN(C(=O)Nc2ccc(C(F)(F)F)cc2)CC1", "note": "[TCMDC-135824]", "% Inhibition": -51.85}, {"smiles": "COc1c(CNCCCCCCNCc2cc(Cl)c3ccccc3c2OC)cc(Cl)c2ccccc12", "note": "[TCMDC-137958]", "% Inhibition": 32.17}, {"smiles": "O=C(Nc1ccc(S(=O)(=O)N2CCCC2)cc1)c1cc(-c2cccnc2)nc2ccc(Cl)cc12", "note": "[TCMDC-124359]", "% Inhibition": -22.21}, {"smiles": "O=C1Nc2cccc3c2C1(CCCCN1CCC(c2c(-c4ccccc4)[nH]c4ccccc24)CC1)CCC3", "note": "(stereo not shown) [TCMDC-140655]", "% Inhibition": 54.78}, {"smiles": "COc1cc(NC(=O)Nc2cccc3ccccc23)c(OC)cc1Cl", "note": "[TCMDC-123751]", "% Inhibition": 9.254}, {"smiles": "O=C(NCc1ccc(C(F)(F)F)cc1)c1cccc(-c2nnc(-c3cccc(-c4cncnc4)c3)o2)c1", "note": "[TCMDC-134944]", "% Inhibition": 18.23}, {"smiles": "COc1ccc(CCN(C)CCCCc2ccc(NC(=O)c3cccc4c(=O)c5cc(F)ccc5sc34)cc2)cc1OC", "note": "[TCMDC-131961]", "% Inhibition": 94.02}, {"smiles": "COc1ccc(-c2cccc(CNCc3ccc(F)cc3)c2)cc1S(=O)(=O)NCCN1CCCC1", "note": "[TCMDC-132408]", "% Inhibition": 73.1}, {"smiles": "Cc1ccc2nc(C)n(C3CCN(C(=O)Cc4ccccc4C)CC3)c2c1", "note": "[TCMDC-124795]", "% Inhibition": 76.45}, {"smiles": "CCOc1cc(O)c(-c2nc(N)ncc2-c2ccc3c(c2)OCCO3)cc1CC", "note": "[TCMDC-125234]", "% Inhibition": 11.3}, {"smiles": "Cc1nc2ccc3ccc(CNc4ccc(C(=O)N[C@@H](CCC(=O)O)C(=O)O)c(F)c4)cc3c2c(=O)[nH]1", "note": "[TCMDC-138112]", "% Inhibition": -4.938}, {"smiles": "Nc1nc(N)c2c3c(ccc2n1)CCC3", "note": "[TCMDC-137720]", "% Inhibition": -10.07}, {"smiles": "Cc1oc(-c2ccccc2)nc1CCOc1ccc(C[C@H](Nc2ccccc2C(=O)c2ccccc2)C(=O)NCc2ccccn2)cc1", "note": "[TCMDC-138315]", "% Inhibition": -1.633}, {"smiles": "Nc1nc(N)c2cc(Cc3ccc([N+](=O)[O-])cc3)cnc2n1", "note": "[TCMDC-137920]", "% Inhibition": -6.074}, {"smiles": "COCCNCc1cccc(-c2cccc(CNC3CCN(Cc4ccccc4)CC3)c2)c1", "note": "[TCMDC-140481]", "% Inhibition": 99.88}, {"smiles": "Cc1ccc2cc(NC(=O)c3cccc(C(=O)Nc4ccc5nc(C)ccc5c4)n3)ccc2n1", "note": "[TCMDC-139460]", "% Inhibition": -22.62}]}]}
